This passage reports inhibition results from PubChem BioAssay AID1362 (SRMLSC, 2008).

As a reminder, the inhibition is the relative decrease from the control value, in per cent.

This test is described as follows: growth inhibition of WT strain, primary screen, mitochondrial fusion inhibitor project, WT and mutant strains, chemical genetic (AID 1362). The conditions noted are these: mitochondrial fusion phenotypic screen, at 10 µM.
The mark [1] stands for this setting: WT strain, growth inhibition, stronger effect = higher value.

Out of some 190,000 compounds screened, about 4,000 (2.1%) were called active. Cut-off read from the data, not from the text of the source: active = inhibition above about 58%; inactive = the rest, inconclusive results apart; tested in S. cerevisiae. What follows is part of a selection rich in actives, with near analogues and random picks from the rest.

`CCCN(C(=O)CSc1nnnn1C)c1c(N)n(Cc2ccccc2)c(=O)[nH]c1=O`: the inhibition under setting [1] is -4.08% (inactive) and the inhibition (mutant strain inhibition) was found to be -15.2%.
In the same order, the values of `CCOc1ccccc1NC(=O)Nc1cc(OC)ccc1OC` are -4.32% (inactive) and 11.2%.
In the same order, the values of `CC(C)c1ccc(N2CCN(C(=O)c3ccccc3NC(=O)/C=C(\C(=O)O)c3ccccc3)CC2)cc1` are 71% (active) and 37.8%.
In the same order, the values of `CCCCN(CC)CCNC(=O)CCNC(=O)Cn1ccc2ccccc2c1=O` are -12.2% (inactive) and 5.97%.
In the case of `COc1ccc(CNC(=O)CN2CCC(n3nnc4cc(F)ccc43)CC2)cc1`, the inhibition is 3.98% (inactive) under setting [1] and -18.3% (mutant strain inhibition).
In the same order, the values of `COc1ccc(NC(C)=O)cc1NC(=O)CN1CCN(C2c3ccccc3-c3ccccc32)CC1` are 60.1% (active) and 41.5%.
In the same order, the values of `O=C(Nc1ccc(F)cc1)N1CCN(c2ccc(F)cc2)CC1` are -9.94% (inactive) and -0.68%.
In the same order, the values of `Cn1cccc1C(C#N)c1ccccc1C#N` (stereo not given) are -2.23% (inactive) and -5.92%.
Regarding `COc1ccc(-c2cc(C3CCN(c4ncccc4[N+](=O)[O-])CC3)[nH]n2)cc1`, the inhibition by setting is: under setting [1], 72.2% (active); (mutant strain inhibition) 40.6%.
In the same order, the values of `CC(=O)N/N=C(\C)c1ccc(Br)cc1Br` are 13.2% (inactive) and 10.1%.
In the same order, the values of `NS(=O)(=O)c1ccc(NC(=S)NC(=O)c2cccc(Br)c2)cc1` are 11% (inactive) and 20.3%.
In the same order, the values of `CCN(CCCNC(=O)CSc1cc(=O)n(C)c2cc(Cl)ccc12)Cc1ccccc1` are -10.6% (inactive) and -11.8%.
Turning to `NS(=O)(=O)c1ccc(NC(=S)NC(=O)c2cccnc2)cc1`, the inhibition is, setting by setting: under setting [1], -6.97% (inactive); (mutant strain inhibition) -10.8%.
In the same order, the values of `Cc1ccc(SCCC(=O)Nc2cc(C)on2)cc1` are 10.3% (inactive) and -8.98%.
In the same order, the values of `COc1ccc(NC(=O)COC(=O)CNC(=O)C2CCCCC2)cc1` are -11.9% (inactive) and 12.1%.
In the same order, the values of `Cc1ccnc(NC(=O)CCC(=O)N(CC(=O)NCc2ccccc2)Cc2ccco2)c1` are -6.89% (inactive) and 16.9%.
Consider `C=CCn1c(N)c(C(=O)OCC(C)C)c2nc3ccccc3nc21`, for which the inhibition reads like this: under setting [1], 66.3% (active); (mutant strain inhibition) -15.2%.
In the same order, the values of `C/C(=C\c1ccco1)CN1CCC(N2CCC(C(=O)N3CCOCC3)CC2)CC1` are -2.61% (inactive) and 2.35%.
With `Cc1nn(C)cc1/C=N/NC(=O)c1sc2ccccc2c1Cl`, the inhibition under setting [1] is -10.9% (inactive) and the inhibition (mutant strain inhibition) came to 2.17%.
In the same order, the values of `Cc1nc(SCC(=O)Nc2cc(C)on2)c2c3c(sc2n1)CCCC3` are 21.1% (inactive) and 31.1%.
In the same order, the values of `Cc1ccc(C(=O)OC2CCCN(C)C2)cc1` (stereo not given) are -13.6% (inactive) and -3.26%.
In the case of `CN(C)c1ccc(C=NCCc2ccc(S(N)(=O)=O)cc2)cc1`, the inhibition was -3.5% (inactive) under setting [1] and -12.7% (mutant strain inhibition).
In the same order, the values of `c1ccc2c(NC3C4CC5CC(C4)CC3C5)nc(N3CCOCC3)nc2c1` (stereo not given) are 69.3% (active) and 45.5%.
In the same order, the values of `COc1ccccc1CCNC(=O)CSc1nnc2ccc(-c3cccnc3)nn12` are -7.72% (inactive) and 2.87%.
In the same order, the values of `COc1ccc(NC(=O)C(Br)C(C)C)cc1` (stereo not given) are -7.51% (inactive) and 2.44%.
With `O=C(CN1CCCCCC1)NCCN1C(=O)S/C(=C\c2ccccc2Cl)C1=O`, the inhibition reads like this: under setting [1], 2.91% (inactive); (mutant strain inhibition) -4.16%.
In the same order, the values of `CCC(C)(C)c1ccc(Oc2ccc(NC(=O)COC(=O)C3=COCCO3)cc2)cc1` are 60.5% (active) and 33.7%.
In the same order, the values of `CCCCCN(C(=O)NC(=O)Nc1cccc(C)c1C)S(C)(=O)=O` are -2.53% (inactive) and 12%.
In the same order, the values of `CCOC(=O)c1ccccc1NS(=O)(=O)c1ccc(OC)cc1` are 38% (inactive) and 30.7%.
With `O=c1c2ccccc2c(-c2ccccc2)nn1Cc1ccccc1`, the inhibition was -8.61% (inactive) under setting [1] and -0.27% (mutant strain inhibition).
In the same order, the values of `O=C(O)CC/C(=N\NC(=O)c1ccc(F)cc1)c1ccc(Br)cc1` are -0.54% (inactive) and 7.09%.
Turning to `N#CC1(C#N)C(C(=O)C23CC4CC(CC(C4)C2)C3)C12CCOCC2` (stereo not given), the inhibition is 21.5% (inactive) under setting [1] and 11.6% (mutant strain inhibition).
In the same order, the values of `Cc1ccccc1OCC(O)CN1CCN(c2ccccn2)CC1` (stereo not given) are 5.12% (inactive) and 6.35%.
Consider `O=C(O)/C=C/c1ccc(S(=O)(=O)N2CCCCCC2)cc1`, for which the inhibition by setting is: under setting [1], -9.59% (inactive); (mutant strain inhibition) 10.2%.
As for `O=C(/C=C/c1ccc(Cl)cc1)N1CCN(c2ccccc2[N+](=O)[O-])CC1`, the inhibition under setting [1] was 65.4% (active) and the inhibition (mutant strain inhibition) worked out at 39.2%.
Consider `O=C(O)c1ccc(NC(=O)c2cccs2)cc1`, for which the inhibition runs as follows: under setting [1], -8.36% (inactive); (mutant strain inhibition) 1.63%.
Take `COc1cccc(C(=O)Oc2cc(C)[nH]c(=O)c2[N+](=O)[O-])c1`: the inhibition under setting [1] was 15.8% (inactive) and the inhibition (mutant strain inhibition) came out at -9.84%.
In the same order, the values of `COc1ccc2c(c1)CCc1c(C(=O)Nc3c(C)n(C)n(-c4ccccc4)c3=O)noc1-2` are -9.3% (inactive) and -13%.
In the same order, the values of `CCC(C)CN1CCC(CO)(Cc2ccccc2Cl)CC1` (stereo not given) are 11.3% (inactive) and 4.97%.
In the same order, the values of `CN(C(=O)COc1ccccc1)c1nnc(-c2ccncc2)s1` are 22.6% (inactive) and 9.04%.
With `CC1=CC2=NC(=O)CC(C)(C(=O)N(CC(=O)NC(C)(C)C)Cc3ccccc3)N2C=C1` (stereo not given), the inhibition is, setting by setting: under setting [1], -18.1% (inactive); (mutant strain inhibition) -9.57%.
In the same order, the values of `COc1ccc(NS(=O)(=O)c2ccc(O)c(C(=O)OCC(=O)NC3CCCCC3)c2)cc1` are -15% (inactive) and 17.3%.
For `CC(=O)N1CCN(S(=O)(=O)c2c(F)cc(F)c(Cl)c2F)CC1`, the inhibition was -3.19% (inactive) under setting [1] and 3.15% (mutant strain inhibition).
In the same order, the values of `CCC(=O)c1ccc(N2CCN(C(=O)c3cc([N+](=O)[O-])ccc3F)CC2)c(F)c1` are 10.4% (inactive) and 5.39%.
For `Clc1cccc(N=C2NN=C(c3ccc4c(c3)OCCO4)CS2)c1`, the inhibition was 67.3% (active) under setting [1] and 17% (mutant strain inhibition).
In the case of `Cc1ccc(C2CC(c3cccc(NS(C)(=O)=O)c3)=NN2S(C)(=O)=O)cc1` (stereo not given), the inhibition is 4.24% (inactive) under setting [1] and 6.73% (mutant strain inhibition).
In the same order, the values of `NS(=O)(=O)c1ccc(NC(=O)COC(=O)c2c3c(nc4ccccc24)/C(=C\c2ccc4c(c2)OCO4)CCC3)cc1` are 17.8% (inactive) and -3.76%.
In the same order, the values of `COc1ccc(-n2c(C)cc(C(=O)CSc3nnc(-c4cccs4)o3)c2C)cc1` are 4.34% (inactive) and 23%.
In the same order, the values of `COc1cc(S(=O)(=O)N2CCOCC2)ccc1NC(=O)COc1ccc(N(C)S(=O)(=O)c2ccc(C)cc2)cc1` are 3.51% (inactive) and -4.35%.
`CCCn1c(C(O)c2ccc(OCC)cc2)nc2ccccc21` (stereo not given): the inhibition was 16.9% (inactive) under setting [1] and 18.6% (mutant strain inhibition).
In the same order, the values of `Cc1ccc(C)c(Cn2cnc3c(oc4ccccc43)c2=O)c1` are -1.67% (inactive) and -14.3%.
In the same order, the values of `CCCn1c(=S)[nH]c2ccc(C(F)(F)F)cc21` are 2.77% (inactive) and 12.1%.
In the same order, the values of `O=c1cc(CSc2ccc(Cl)cc2)nc(N2CCOCC2)[nH]1` are 10.4% (inactive) and -7.43%.
As for `COCCN(C(=O)C(C)C)c1nnc(-c2ccc(C(C)(C)C)cc2)s1`, the inhibition reads like this: under setting [1], 59% (active); (mutant strain inhibition) 10%.
In the same order, the values of `CC(C)(C)c1ccc(OC2=CS(=O)(=O)c3ccccc32)cc1` are 59% (active) and 35.3%.
For `COC(=O)c1sccc1NC(=O)c1csc2c1CCCC2`, the inhibition runs as follows: under setting [1], 71.3% (active); (mutant strain inhibition) 48.8%.
In the same order, the values of `CCc1[nH]nc(C(=O)N2CCCC(CNS(=O)(=O)c3cccs3)C2)c1C` (stereo not given) are -19% (inactive) and 4.29%.
In the same order, the values of `Cc1ccc(C2CCN(C(=S)Nc3cccc(Cl)c3)C2)cc1` (stereo not given) are 74.3% (active) and 55%.
In the same order, the values of `CCOC(=O)C1(Cc2cccc(OC)c2)CCN(Cc2csc(C(C)=O)c2)CC1` are 25.6% (inactive) and 25%.
Consider `COc1ccc(/C=N/NC(=O)CNC(=O)c2ccc(S(=O)(=O)N3CCCC3)cc2)c(OC)c1`, for which the inhibition is, setting by setting: under setting [1], 7.02% (inactive); (mutant strain inhibition) 8.18%.
For the molecule `O=C(Nc1nnc(C2COc3ccccc3O2)o1)c1ccc(F)cc1` (stereo not given), the inhibition reads like this: under setting [1], 62.7% (active); (mutant strain inhibition) 52.9%.
Consider `CCn1nc(C)cc1C(=O)N1CCCC(C(=O)c2cccc(OC)c2)C1` (stereo not given), for which the inhibition is -20.3% (inactive) under setting [1] and 1.68% (mutant strain inhibition).
In the same order, the values of `COc1ccc(Cn2c(=O)cc(C)[nH]c2=S)cc1` are -15.8% (inactive) and -20.1%.
In the same order, the values of `Cc1cccc(NC(=S)NCc2ccc3[nH]c4c(c3c2)CCCC4)c1` are 75.3% (active) and 51.7%.
In the same order, the values of `COC(=O)c1c(C)[nH]c(C)c1-c1ccc([N+](=O)[O-])cc1` are 53% (inactive) and 55.8%.
For the molecule `COc1ccccc1CNC(=O)CNC(=O)c1cn(-c2ccccc2OC)c(=O)c2ccccc12`, the inhibition under setting [1] was -8.54% (inactive) and the inhibition (mutant strain inhibition) is 3.48%.
In the same order, the values of `CCOc1ccc(-c2n[nH]c(C)c2-c2ccccn2)c(O)c1` are -20.5% (inactive) and 3.26%.
In the same order, the values of `O=C(COC(=O)CNS(=O)(=O)c1ccccc1)NC12CC3CC(CC(C3)C1)C2` are 4.93% (inactive) and -2.93%.
In the same order, the values of `CC(C)(C)OC(=O)N/N=C/c1cn(-c2ccccc2)nc1-c1cccnc1` are -8.33% (inactive) and -1.71%.
`COCCCNC(=O)Cn1c(=O)n(Cc2ccccc2Cl)c(=O)c2cc(OC)c(OC)cc21`: the inhibition under setting [1] is -6.28% (inactive) and the inhibition (mutant strain inhibition) is 4.75%.
In the same order, the values of `CC(=O)C1=C(O)C(=O)N(c2cccnc2)C1c1ccc([N+](=O)[O-])cc1` (stereo not given) are 2.65% (inactive) and -8.89%.
As to `C=CCn1c(=N)n(CC(O)COc2ccc(OC)cc2)c2ccccc21` (stereo not given), the inhibition was 10.5% (inactive) under setting [1] and -4.41% (mutant strain inhibition).
In the same order, the values of `CCCn1nc(C(=O)N2CCCc3ccccc32)c2ccccc2c1=O` are 9.04% (inactive) and 8.88%.
Turning to `CN1CCN(CCNC(=O)Nc2ccc([N+](=O)[O-])cc2)CC1`, the inhibition by setting is: under setting [1], 22.2% (inactive); (mutant strain inhibition) 0.87%.
In the same order, the values of `O=C(CCn1c(=S)[nH]c2ccccc2c1=O)NCCCN1CCCC1=O` are -5% (inactive) and -5.53%.
Regarding `O=C(Nc1ccc2cn[nH]c2c1)c1ccc(S(=O)(=O)N2CCOCC2)cc1`, the inhibition was 2.7% (inactive) under setting [1] and 11.1% (mutant strain inhibition).
In the same order, the values of `COC(=O)C1=C(Nc2ccc(C)cc2)C=C(C)C(C(=O)OC)C1c1ccc(F)cc1` (stereo not given) are 72.8% (active) and -7.13%.
For the molecule `COc1cc(/C=C/C(=O)OCC(=O)NC(=O)NCc2ccccc2)ccc1OCC#N`, the inhibition is, setting by setting: under setting [1], 6.54% (inactive); (mutant strain inhibition) 3.13%.
In the same order, the values of `O=C(CCCn1c(SCC(=O)c2ccc(F)cc2)nc2ccccc2c1=O)NCc1ccco1` are 7.88% (inactive) and 15.5%.
In the same order, the values of `Cc1ccc(C)c(NC(=S)NNC(=S)Nc2ccc(C(C)C)cc2)c1` are 71.3% (active) and 24.5%.
In the same order, the values of `O=[N+]([O-])c1ccc2c(c1)C(N1CCOCC1)/C(=C/C1(O)CCCCC1)O2` (stereo not given) are -4.01% (inactive) and 0.41%.
For `CC(=O)Nc1ccc(CN2CCN(Cc3ccc(F)c(F)c3)C(CCO)C2)cc1` (stereo not given), the inhibition under setting [1] is 1.99% (inactive) and the inhibition (mutant strain inhibition) came out at 5.61%.
`Cc1c(C(=O)N2CCCc3ccccc32)sc2nc(-c3ccccc3)cn12`: the inhibition under setting [1] is 9.55% (inactive) and the inhibition (mutant strain inhibition) is 9.04%.
In the same order, the values of `COc1ccc(C2CC(c3cccs3)=NN2C(=O)CSc2nnc(N)s2)cc1OC` (stereo not given) are -8.12% (inactive) and -5.34%.
For the molecule `Cc1nn(-c2ccccn2)c2c1C(c1ccncc1)C1=C(CC(C)(C)CC1=O)N2` (stereo not given), the inhibition is -4.23% (inactive) under setting [1] and -14.9% (mutant strain inhibition).
